Records with an inconclusive call do not appear. The source made the active and inactive calls. Calls follow the shape of the dose curve; as a rule, active = well fitted curve in the direction sought with a large enough effect in the repeat runs; inconclusive = weak or mixed curves; inactive = no such curve, though single readings can be large; an effect the other way counts as inactive or inconclusive.
Assays:
[1] = qHTS RealTime-Glo MT Cell Viability Assay in HepG2 cells - 24 hour (AID 1224867); also: nearly all actives have a fitted effect of over 50% in size
In short: (§1)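 HepG2 cells (600/well) were dispensed with RealTime-Glo reagents, incubated 5 h at 37 °C, then treated with compounds in DMSO for up to 40 h. Nonlytic NanoLuc luminescence reflecting viable cells was read at each stated time point.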

[2] = qHTS RealTime-Glo MT Cell Viability Assay in HEK293 cells - 32 hour (AID 1224868); also: top concentration of the series differs between compounds; nearly all actives have a fitted effect of over 50% in size
In short: (§2)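 HEK293 cells seeded with NanoLuc/prosubstrate reagent, rested 5 h at 37 C, then dosed and kept at 37 C up to 40 h. Nonlytic real-time luminescence from viable cells read at 0, 8, 16, 24, 32 and 40 h.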

[3] = A CellTox Green Cytotoxicity Assay to monitor cytotoxicity in HEK293 cells - 0 hour (AID 1224869); also: nearly all actives have a fitted effect of over 50% in size
In short: (§3)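 Cells (HEK293, 600/well) and dye reagent are dispensed together. After 5 h at 37 C, 23 nL compound is pinned in. Plates stay at 37 C for 40 h with fluorescence read at 0h, 8h, 16h, 24h, 32h and 40h.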

[4] = qHTS RealTime-Glo MT Cell Viability Assay in HepG2 cells - 40 hour (AID 1224870); also: nearly all actives have a fitted effect of over 50% in size
In short: (§4)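 HepG2 cells (600/well) mixed with RealTime-Glo MT reagent, settled 5 h at 37 C/5% CO2 before compound addition. Nonlytic NanoLuc luminescence from viable-cell prosubstrate reduction read repeatedly during 40 h treatment at 37 C.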

[5] = A CellTox Green Cytotoxicity Assay to monitor cytotoxicity in HEK293 cells - 40 hour (AID 1224871); also: nearly all actives have a fitted effect of over 45% in size
In short: as §3

[6] = qHTS RealTime-Glo MT Cell Viability Assay in HEK293 cells - 16 hour (AID 1224872)
In short: as §2

[7] = qHTS RealTime-Glo MT Cell Viability Assay in HepG2 cells - 8 hour (AID 1224873); also: nearly all actives have a fitted effect of over 55% in size
In short: as §4

[8] = A CellTox Green Cytotoxicity Assay to monitor cytotoxicity in HEK293 cells - 24 hour (AID 1224875); also: series mostly up to about 77 µM; nearly all actives have a fitted effect of over 45% in size
In short: as §3

[9] = A CellTox Green Cytotoxicity Assay to monitor cytotoxicity in HepG2 cells - 16 hour (AID 1224876); also: nearly all actives have a fitted effect of over 45% in size
In short: (§5)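 Cells and non-lytic dye reagent are dispensed together (600 HepG2 cells/well) and incubated 5 h before DMSO compound transfer. Kinetic fluorescence is then recorded in the same wells during 40 h at 37 C.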

[10] = qHTS RealTime-Glo MT Cell Viability Assay in HepG2 cells - 32 hour (AID 1224877); also: nearly all actives have a fitted effect of over 55% in size
In short: as §1

[11] = A CellTox Green Cytotoxicity Assay to monitor cytotoxicity in HepG2 cells - 24 hour (AID 1224878); also: nearly all actives have a fitted effect of over 45% in size
In short: as §5

[12] = A CellTox Green Cytotoxicity Assay to monitor cytotoxicity in HepG2 cells - 40 hour (AID 1224879); also: nearly all actives have a fitted effect of over 40% in size
In short: as §5

[13] = qHTS RealTime-Glo MT Cell Viability Assay in HEK293 cells - 0 hour (AID 1224880)
In short: (§6)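 Real-time viability in HEK293: signal arises when living cells convert a prosubstrate for NanoLuc in the medium, so luminescence tracks viable cell number. Compound (23 nL, DMSO) added 5 h post-seeding; kinetic reads at 0–40 h, 37 C.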

[14] = A CellTox Green Cytotoxicity Assay to monitor cytotoxicity in HEK293 cells - 32 hour (AID 1224881); also: nearly all actives have a fitted effect of over 40% in size
In short: as §3

[15] = A CellTox Green Cytotoxicity Assay to monitor cytotoxicity in HepG2 cells - 0 hour (AID 1224882); also: nearly all actives have a fitted effect of over 35% in size
In short: as §5

[16] = A CellTox Green Cytotoxicity Assay to monitor cytotoxicity in HepG2 cells - 32 hour (AID 1224883); also: nearly all actives have a fitted effect of over 50% in size
In short: as §5

[17] = A CellTox Green Cytotoxicity Assay to monitor cytotoxicity in HEK293 cells - 8 hour (AID 1224884); also: nearly all actives have a fitted effect of over 35% in size
In short: as §3

[18] = qHTS RealTime-Glo MT Cell Viability Assay in HepG2 cells - 16 hour (AID 1224885); also: nearly all actives have a fitted effect of over 50% in size
In short: as §1

[19] = qHTS RealTime-Glo MT Cell Viability Assay in HEK293 cells - 24 hour (AID 1224886)
In short: as §2

[20] = qHTS RealTime-Glo MT Cell Viability Assay in HEK293 cells - 40 hour (AID 1224874); conditions: RealTime-Glo luminescence; max response: hits give low values; also: nearly all actives have a fitted effect of over 50% in size
In short: as §6
% is scaled to controls: 0 for no effect and ±100 for the full control effect.

NCC1(Cc2noc(=O)[nH]2)CCCCC1
inactive: outcome [1] | Potency [2] | Potency [3] | outcome [4] | Potency [5] | Potency [6] | outcome [7] | Potency [8] | Potency [9] | outcome [10] | Potency [11] | Potency [12] | Potency [13] | Potency [14] | Potency [15] | Potency [16] | Potency [17] | outcome [18] | Potency [19]

CC(=O)OC1CCCCC1C(C)(C)C (stereo unspecified)
inactive: outcome [1] | Potency [2] | Potency [3] | outcome [4] | Potency [5] | Potency [6] | outcome [7] | Potency [8] | Potency [9] | outcome [10] | Potency [11] | Potency [12] | Potency [13] | Potency [14] | Potency [15] | Potency [16] | Potency [17] | outcome [18] | Potency [19]

CO[C@@]1(NC(=O)Cc2cccs2)C(=O)N2C(C(=O)O)=C(COC(N)=O)CS[C@@H]21
inactive: outcome [1] | Potency [2] | Potency [3] | outcome [4] | Potency [5] | outcome [7] | max response [20] 0.152% | Potency [8] | Potency [9] | Potency [11] | Potency [12] | Potency [13] | Potency [14] | Potency [15] | Potency [16] | Potency [17] | outcome [18] | Potency [19]

CC(C)(CO)C(O)C(=O)NCCCO (stereo unspecified)
inactive: outcome [1] | Potency [2] | Potency [3] | Potency [5] | outcome [7] | max response [20] 2.36% | Potency [8] | Potency [9] | outcome [10] | Potency [11] | Potency [12] | Potency [13] | Potency [14] | Potency [15] | Potency [16] | Potency [17] | outcome [18] | Potency [19]

CCCCCCCCCCOC(C)=O
inactive: outcome [1] | Potency [2] | Potency [3] | Potency [5] | Potency [6] | outcome [7] | max response [20] 0.865% | Potency [8] | Potency [9] | Potency [11] | Potency [12] | Potency [14] | Potency [15] | Potency [16] | Potency [17] | outcome [18] | Potency [19]

O=C(Cn1ccnc1[N+](=O)[O-])NCc1ccccc1
inactive: outcome [1] | Potency [3] | outcome [4] | Potency [5] | Potency [6] | outcome [7] | max response [20] -1.45% | Potency [8] | Potency [9] | outcome [10] | Potency [11] | Potency [12] | Potency [13] | Potency [14] | Potency [15] | Potency [16] | Potency [17] | outcome [18] | Potency [19]

CC(O)CC(C)O (stereo unspecified)
inactive: outcome [1] | Potency [3] | outcome [4] | Potency [5] | Potency [6] | outcome [7] | max response [20] 0.995% | Potency [8] | Potency [9] | outcome [10] | Potency [11] | Potency [12] | Potency [13] | Potency [14] | Potency [15] | Potency [16] | Potency [17] | outcome [18] | Potency [19]

CC(C)CO
inactive: outcome [1] | Potency [2] | Potency [3] | outcome [4] | Potency [6] | outcome [7] | max response [20] -4.29% | Potency [9] | outcome [10] | Potency [11] | Potency [12] | Potency [13] | Potency [15] | Potency [16] | Potency [17] | outcome [18] | Potency [19]

CC(C)=CCC[C@@](C)(O)[C@H]1CC=C(C)CC1
inactive: outcome [1] | Potency [2] | Potency [3] | Potency [5] | Potency [6] | outcome [7] | Potency [8] | Potency [9] | outcome [10] | Potency [11] | Potency [12] | Potency [13] | Potency [14] | Potency [15] | Potency [16] | Potency [17] | outcome [18] | Potency [19]

CC1(C)Cc2cccc(N)c2O1
inactive: outcome [1] | Potency [2] | Potency [3] | Potency [5] | Potency [6] | outcome [7] | max response [20] 1.5% | Potency [8] | Potency [9] | outcome [10] | Potency [11] | Potency [12] | Potency [13] | Potency [14] | Potency [15] | Potency [16] | Potency [17] | outcome [18] | Potency [19]

CC/C(C)=N\O[Si](C)(O/N=C(\C)CC)O/N=C(\C)CC
inactive: outcome [1] | Potency [2] | Potency [3] | Potency [5] | Potency [6] | outcome [7] | max response [20] -3.49% | Potency [8] | Potency [9] | outcome [10] | Potency [11] | Potency [12] | Potency [13] | Potency [14] | Potency [15] | Potency [16] | Potency [17] | outcome [18] | Potency [19]

C=CC/C=C/C
inactive: outcome [1] | Potency [2] | Potency [3] | Potency [5] | Potency [6] | outcome [7] | max response [20] -0.772% | Potency [8] | Potency [9] | outcome [10] | Potency [11] | Potency [12] | Potency [13] | Potency [14] | Potency [15] | Potency [16] | Potency [17] | outcome [18] | Potency [19]
